Experiment [1] in a line: qHTS assay to identify small molecule that activate the aryl hydrocarbon receptor (AhR) signaling pathway - cell viability counter screen (AID 743086). Also: nearly all actives have a fitted effect of over 45% in size. Also: potency is read from the fitted curve at half-maximal effect.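 As to viability change, negative = cytotoxic: HepG2 liver cells carrying the AhR DRE luciferase reporter; series mostly up to about 70 µM.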 The method, boiled down:
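HepG2-AhR-luc (HG2L7.5c1) cells, 4000/well, treated 24 h at 37 C with compound; viability measured as CellTiter-Fluor fluorescence after 30 min in the same wells as the luciferase read.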

A short description of experiment [2]: qHTS assay to identify small molecule antagonists of the peroxisome proliferator-activated receptor gamma (PPARg) signaling pathway - cell viability counter screen (AID 743194). Also: nearly all actives have a fitted effect of over 55% in size. Also: potency is read from the fitted curve at half-maximal effect. The method, boiled down: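 Cytotoxicity counter screen in PPARg-bla HEK293H cells, same wells as reporter assay. Compounds plus 50 nM rosiglitazone (final) for 17 h at 37 C, then viability read by CellTiter-Glo luminescence.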

Experiment [3] can be described thus: qHTS assay for small molecule agonists of the antioxidant response element (ARE) signaling pathway (AID 743202; active = well fitted activation curve with a large enough effect in the signal ratio in the repeat runs, not every such curve was filed as active; the % refers to the signal ratio). The method, boiled down:
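HepG2 ARE-bla reporter line, 2,000 cells/well; 5 h preincubation 37 C/5% CO2; compound (DMSO) 16 h 37 C; B/G FRET substrate 2 h RT; fluorescence intensity.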
For orientation: Quantitative high-throughput screening tests each substance at several concentrations.

A short description of experiment [4]: qHTS assay for small molecule agonists of the antioxidant response element (ARE) signaling pathway - cell viability counter screen (AID 743203; calls by dose curve; also: nearly all actives have a fitted effect of over 55% in size; also: potency is read from the fitted curve at half-maximal effect). The method, boiled down:
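Parallel cytotoxicity read-out for the ARE-bla screen: HepG2 reporter cells, 16 hrs with compounds, then CellTiter-Glo luminescence.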

Experiment [5] is described as follows: qHTS assay for small molecule activators of the heat shock response signaling pathway - cell viability counter screen (AID 743209). Also: nearly all actives have a fitted effect of over 50% in size. The method, boiled down: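 To flag cytotoxic compounds, HSE-bla HeLa cells plated at 1500 cells/well were dosed for 5 h at 37 C, followed by the reporter FRET read and then CellTiter-Glo, with luminescence recorded 30 min after reagent addition.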

Experiment [6] in a line: qHTS assay for small molecule activators of the heat shock response signaling pathway (AID 743210; active = well fitted activation curve with a large enough effect in the signal ratio in the repeat runs, with a control signal flat, not every such curve was filed as active; the % refers to the signal ratio;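 also: HeLa cells with beta-lactamase reporter driven by heat shock elements; series mostly up to about 63 µM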). The method, boiled down:
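Beta-lactamase reporter read-out: FRET substrate fluorescence after 2.5 h at RT, following 5 h compound treatment at 37 C of HeLa cells carrying HSE-driven bla reporter; quantitative HTS format.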

Experiment [7] is described as follows: qHTS assay to identify small molecule antagonists of the peroxisome proliferator-activated receptor delta (PPARd) signaling pathway - cell viability counter screen (AID 743213). Also: nearly all actives have a fitted effect of over 50% in size. Also: potency is read from the fitted curve at half-maximal effect. Put shortly:
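In this counter screen, HEK293H cells carrying a UAS-beta-lactamase reporter are co-treated with test compounds and 300 nM L165041 (final) for 17 h at 37 C; cell viability is quantified by CellTiter-Glo luminescence.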

Experiment [8] deals with Bile acid receptor (Homo sapiens) (UniProt Q96RI1). Put plainly: qHTS assay to identify small molecule antagonists of the farnesoid-X-receptor (FXR) signaling pathway (AID 743217; active = well fitted inhibition curve with a large enough effect in the signal ratio in the repeat runs, not every such curve was filed as active; the % refers to the signal ratio). The method, boiled down:
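Quantitative HTS, beta-lactamase reporter format: FXR-UAS-bla HEK 293T cells co-treated 16 h at 37 °C with compounds and 50 uM final chenodeoxycholic acid, then read by B/G FRET fluorescence.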

Experiment [9] is described as follows: qHTS assay to identify small molecule agonists of the farnesoid-X-receptor (FXR) signaling pathway - cell viability counter screen (AID 743218). Also: nearly all actives have a fitted effect of over 45% in size. Also: potency is read from the fitted curve at half-maximal effect. The method, boiled down:
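Same-well cytotoxicity check on FXR-UAS-bla HEK 293T cells: 5 h attachment, 16 h compound at 37 C, CellTiter-Glo luminescence read at room temperature after 30 min.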

Experiment [10] deals with Bile acid receptor (Homo sapiens) (UniProt Q96RI1). Nature of the experiment: qHTS assay to identify small molecule agonists of the farnesoid-X-receptor (FXR) signaling pathway (AID 743220; active = well fitted activation curve with a large enough effect in the signal ratio in the repeat runs, not every such curve was filed as active; the % refers to the signal ratio). Put shortly:
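FXR-UAS-bla HEK 293T cells carrying a UAS-driven beta-lactamase reporter were plated for 5 h at 37C/5% CO2, then exposed to DMSO-dissolved Tox21 10K compounds for 16 h at 37C. A LiveBLAzer B/G FRET substrate was loaded for 2 h at room temperature before fluorescence reading.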

Experiment [11] in a line: qHTS assay to identify small molecule antagonists of the farnesoid-X-receptor (FXR) signaling pathway - cell viability counter screen (AID 743221; active = well fitted cell-killing curve with a large enough effect in the repeat runs, not every such curve was filed as active; also: nearly all actives have a fitted effect of over 50% in size). The method, boiled down: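 Cytotoxicity counter screen run in the FXR-bla reporter wells: HEK 293T cells exposed to compound with 50 uM (final) chenodeoxycholic acid for 16 h, 37 C, then viability measured by CellTiter-Glo luminescence after 30 min, room temperature.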

The target in experiment [12] is Vitamin D3 receptor (Homo sapiens) (UniProt P11473). Nature of the experiment: qHTS assay to identify small molecule agonists of the vitamin D receptor (VDR) signaling pathway (AID 743222; calls by dose curve). The method, boiled down: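 Using LiveBLAzer B/G FRET detection, agonism was scored in VDR-bla cells exposed overnight (16 h, 37C) to DMSO-dissolved compounds; substrate incubation was 2 h at room temperature.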
Vitamin D3 receptor (Homo sapiens), sequence (P11473 whole entry, looked up): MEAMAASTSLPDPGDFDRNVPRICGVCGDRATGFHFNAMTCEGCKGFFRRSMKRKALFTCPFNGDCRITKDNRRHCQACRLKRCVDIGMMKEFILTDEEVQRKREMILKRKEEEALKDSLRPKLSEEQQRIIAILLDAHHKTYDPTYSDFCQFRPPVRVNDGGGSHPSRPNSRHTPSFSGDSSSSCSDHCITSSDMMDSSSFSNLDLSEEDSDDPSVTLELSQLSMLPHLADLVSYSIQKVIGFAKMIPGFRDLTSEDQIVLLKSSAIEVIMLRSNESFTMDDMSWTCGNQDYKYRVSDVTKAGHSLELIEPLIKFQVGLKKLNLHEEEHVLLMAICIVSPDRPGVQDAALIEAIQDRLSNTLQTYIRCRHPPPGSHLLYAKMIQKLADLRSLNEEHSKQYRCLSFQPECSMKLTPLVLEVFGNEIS

Experiment [13] can be described thus: qHTS assay to identify small molecule agonists of the peroxisome proliferator-activated receptor delta (PPARd) signaling pathway - cell viability counter screen (AID 743211). Also: nearly all actives have a fitted effect of over 55% in size. Put shortly:
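Viability was measured as CellTiter-Glo luminescence (30 min, room temperature) in the same wells as the beta-lactamase readout. GeneBLAzer PPARd UAS-bla HEK293H cells received compound after 5 h plating and were incubated 17 h at 37 C.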

Experiment [14] concerns the target Peroxisome proliferator-activated receptor delta (Homo sapiens) (UniProt Q03181). Put plainly: qHTS assay to identify small molecule antagonists of the peroxisome proliferator-activated receptor delta (PPARd) signaling pathway (AID 743215; active = well fitted inhibition curve with a large enough effect in the signal ratio in the repeat runs, not every such curve was filed as active; the % refers to the signal ratio;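 also: cells stimulated with agonist L165041 at 300 nM final during compound exposure; series mostly up to about 62 µM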). The method, boiled down:
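Screen format: qHTS, antagonist mode. HEK293H PPARd-bla cells received compound and 300 nM L165041 (final), 17 h, 37 C. Beta-lactamase detected via FRET substrate fluorescence, 2 h, room temperature.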

Experiment [15] concerns the target Vitamin D3 receptor (Homo sapiens) (UniProt P11473). Nature of the experiment: qHTS assay to identify small molecule antagonists of the vitamin D receptor (VDR) signaling pathway (AID 743223; active = well fitted inhibition curve with a large enough effect in the signal ratio in the repeat runs, not every such curve was filed as active; the % refers to the signal ratio). The method, boiled down:
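Antagonist mode: compound added to VDR-bla cells alongside agonist 1alpha,25-dihydroxyvitamin D3 (3 nM final), incubation 16 h at 37C. Read-out is LiveBLAzer FRET fluorescence, 2 h at room temperature.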

Experiment [16] has as its target Peroxisome proliferator-activated receptor delta (Homo sapiens) (UniProt Q03181). Put plainly: qHTS assay to identify small molecule agonists of the peroxisome proliferator-activated receptor delta (PPARd) signaling pathway (AID 743212; calls by dose curve). Put shortly:
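Read-out: beta-lactamase FRET fluorescence after 2 h room-temperature incubation with LiveBLAzer B/G substrate. Cells were HEK293H carrying a UAS-bla reporter for PPARd, treated at 37 C with DMSO-dissolved compounds.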

Experiment [17] has as its target Peroxisome proliferator-activated receptor gamma (Homo sapiens) (UniProt P37231). Put plainly: qHTS assay to identify small molecule antagonists of the peroxisome proliferator-activated receptor gamma (PPARg) signaling pathway (AID 743191; calls by dose curve; also: nearly all actives have a fitted effect of over 30% in size; also: potency is read from the fitted curve at half-maximal effect). Put shortly: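 GeneBLAzer PPARg UAS-bla HEK293H cells, 5 h post-plating, exposed to compounds 17 h at 37C. LiveBLAzer B/G FRET substrate added for 1 h at room temperature; beta-lactamase reporter read by fluorescence intensity.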

Results filed as inconclusive are left out. Values without a mark were called inactive. The source made the active and inactive calls. Unless noted, calls follow the shape of the dose curve; as a rule, active = well fitted curve in the direction sought with a large enough effect in the repeat runs; inconclusive = weak or mixed curves; inactive = no such curve, though single readings can be large; an effect the other way counts as inactive or inconclusive.
% is scaled to controls: 0 for no effect and ±100 for the full control effect.

Peroxisome proliferator-activated receptor delta (Homo sapiens), sequence (Q03181 whole entry, looked up): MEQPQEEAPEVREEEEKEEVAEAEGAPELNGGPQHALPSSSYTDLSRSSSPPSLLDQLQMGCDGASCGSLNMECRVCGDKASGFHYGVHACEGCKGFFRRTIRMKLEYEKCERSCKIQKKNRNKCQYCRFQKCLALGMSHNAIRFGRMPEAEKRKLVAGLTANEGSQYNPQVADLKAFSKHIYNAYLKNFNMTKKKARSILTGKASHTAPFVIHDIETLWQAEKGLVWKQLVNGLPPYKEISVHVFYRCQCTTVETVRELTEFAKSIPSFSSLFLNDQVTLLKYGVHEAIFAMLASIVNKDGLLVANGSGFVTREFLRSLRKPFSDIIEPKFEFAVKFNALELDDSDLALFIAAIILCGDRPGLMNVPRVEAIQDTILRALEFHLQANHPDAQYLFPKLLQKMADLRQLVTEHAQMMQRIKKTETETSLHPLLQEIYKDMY
Bile acid receptor (Homo sapiens), sequence (Q96RI1 whole entry, looked up): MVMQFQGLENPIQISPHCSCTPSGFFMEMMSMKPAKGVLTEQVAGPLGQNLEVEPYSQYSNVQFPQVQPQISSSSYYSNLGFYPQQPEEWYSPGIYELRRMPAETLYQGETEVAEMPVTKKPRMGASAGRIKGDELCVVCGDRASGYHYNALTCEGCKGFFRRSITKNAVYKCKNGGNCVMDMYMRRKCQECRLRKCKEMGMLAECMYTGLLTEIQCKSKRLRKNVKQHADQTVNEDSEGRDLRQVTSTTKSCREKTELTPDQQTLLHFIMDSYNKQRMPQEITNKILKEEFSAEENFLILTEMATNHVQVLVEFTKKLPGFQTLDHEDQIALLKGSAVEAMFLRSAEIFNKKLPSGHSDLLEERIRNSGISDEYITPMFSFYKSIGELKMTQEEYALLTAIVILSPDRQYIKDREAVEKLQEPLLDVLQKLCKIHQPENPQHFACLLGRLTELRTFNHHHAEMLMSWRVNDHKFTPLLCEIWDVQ
Peroxisome proliferator-activated receptor gamma (Homo sapiens), sequence (P37231 whole entry, looked up): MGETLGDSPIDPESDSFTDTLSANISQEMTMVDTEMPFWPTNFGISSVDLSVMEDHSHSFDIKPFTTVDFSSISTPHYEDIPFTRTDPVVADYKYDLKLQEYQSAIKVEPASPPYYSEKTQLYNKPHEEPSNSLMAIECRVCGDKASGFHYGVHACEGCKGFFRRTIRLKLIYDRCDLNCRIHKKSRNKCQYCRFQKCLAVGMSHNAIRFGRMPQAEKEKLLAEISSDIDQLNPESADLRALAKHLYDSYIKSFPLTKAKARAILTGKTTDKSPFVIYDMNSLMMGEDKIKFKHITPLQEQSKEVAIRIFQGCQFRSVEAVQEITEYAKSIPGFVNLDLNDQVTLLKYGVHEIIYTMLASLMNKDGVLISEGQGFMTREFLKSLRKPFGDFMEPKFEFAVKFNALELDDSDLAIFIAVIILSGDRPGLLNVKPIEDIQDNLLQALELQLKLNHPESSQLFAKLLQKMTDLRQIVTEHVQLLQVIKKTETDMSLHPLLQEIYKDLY

On to `CCC(C)O` (stereo unspecified), for which the Potency result in experiment [1], in experiment [2], in [3], in [4], in experiment [5] and in [6] was “inactive” in each case. In addition, the Potency result in experiment [7], in experiment [8], in experiment [9], in experiment [10], in experiment [11] and in [12] was “inactive” each time.
Regarding `O=C(O)c1nc(Cl)c(Cl)c(Cl)c1Cl`, the Potency result in experiment [1], in [2], in experiment [4], in [5], in experiment [6] and in [13] was “inactive” each time. In addition, the Potency result in experiment [14] and in [11] was “inactive” each time.
With `CN(C)c1ccc(/C=C/c2ccc([N+](=O)[O-])cc2)cc1`, the viability change, negative = cytotoxic in experiment [1] is 24.5% [at 8.47 µM]; in experiment [4], 0.634% [at 8.36 µM]; in [7], 1.68% [at 6.26 µM]; in experiment [9], -8.77% [at 5.95 µM]. For the same molecule, the activity change, negative = cytotoxicity in experiment [2] is 9.25% [at 5.95 µM]; in experiment [5] it was -1.13% [at 5.95 µM]; in [13], -8.61% [at 5.95 µM]; in experiment [11] it was -0.888% [at 5.95 µM]. Besides, the activation was -18.5% [at 8.36 µM] in experiment [3], 0.443% [at 5.95 µM] in experiment [6] and -3.79% [at 5.95 µM] in [10]. Besides, the activity change, negative = inhibition in [15] was -22.2% [at 6.95 µM].
Regarding `COc1cc2nc(N3CCN(C(=O)C4COc5ccccc5O4)CC3)nc(N)c2cc1OC` (stereo unspecified), the Potency result in experiment [1], in [2], in experiment [3], in experiment [5], in experiment [6] and in [10] was “inactive” throughout. Besides, in experiment [12], the Potency entry was “inactive”. The Potency in experiment [4] is 29.8 µM (active). Also, in [15], the call was inactive.
With `NS(=O)(=O)c1ccc(N2CCCCS2(=O)=O)cc1`, the Potency entry in experiment [2], in experiment [3], in experiment [4], in experiment [6], in [9] and in experiment [10] was “inactive” in each case. Further, the Potency result in experiment [11] and in experiment [12] was “inactive” each time. Further, the outcome in experiment [15] was inactive.
Regarding `COc1cc2c(cc1OC)C(C(C(=O)N(CCc1ccc(OC)c(OC)c1OC)CCc1ccc(OC)c(OC)c1OC)c1ccccc1)=NCC2` (stereo unspecified), the Potency in experiment [1] is 8.41 µM (active). Further, the Potency result in [3], in experiment [4], in experiment [5], in experiment [6], in experiment [16] and in experiment [7] was “inactive” each time. Also, the Potency result in experiment [14] and in [11] was “inactive” throughout. For the same molecule, in [15], the molecule was classed as inactive.
Consider `CC(C)O.CC(C)O.CCOC(=O)/C=C(\C)O.CCOC(=O)/C=C(\C)O.[Ti]`, for which the Potency result in experiment [1], in experiment [4], in experiment [5], in experiment [13], in experiment [9] and in experiment [12] was “inactive” in each case. Besides, the call in experiment [15] was inactive.
For `COCCCN1CCC(NC(=O)c2cc(Cl)c(N)c3c2OCC3)CC1`, the Potency entry in [17], in experiment [2], in experiment [3], in experiment [4], in experiment [5] and in [13] was “inactive” each time. Moreover, the Potency result in experiment [7], in [9], in experiment [11] and in experiment [12] was “inactive” in each case. Besides, in experiment [15], the call was inactive.
With `CCCCCCOC(=O)NC(=N)c1ccc(NCc2nc3cc(C(=O)N(CCC(=O)OCC)c4ccccn4)ccc3n2C)cc1`, the Potency in experiment [17] was 29.8 µM (active); in experiment [2] it was 13.3 µM (active); in experiment [4], 26.6 µM (active); in experiment [7], 23.7 µM (active); in [9] it was 26.6 µM (active). Further, the Potency result in experiment [10] was “inactive”. Moreover, in experiment [15], the molecule was classed as inactive.
With `O=C(NCC1CN(c2ccc(N3CCOCC3=O)cc2)C(=O)O1)c1ccc(Cl)s1` (stereo unspecified), the Potency result in experiment [2], in experiment [3], in experiment [4], in [5], in experiment [6] and in experiment [13] was “inactive” each time. The Potency result in experiment [16], in experiment [14], in experiment [11] and in experiment [12] was “inactive” in each case. The outcome in experiment [15] was inactive.

These data come from PubChem BioAssay (Tox21).
